Data: the supplement of paper PMC3334620
In all, about 33,000 sequences were measured (“E-score (-0.5 to 0.5)”: median about -0.054, highest 2% from about 0.39 on). Shown is part of a subset that was picked to be rich in the highest values.

These sequences were tested against Ylr278c (UniProt Q05854) (assay: PBM E-score (8-mer binding enrichment) (E-score (-0.5 to 0.5)); higher = stronger / more preferred TF binding). Conditions: protein concentration: 200 nM; construct: GST-DNA-binding domain.
Procedure: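 Universal 'all 10-mer' protein binding microarrays (Agilent AMADID 015681) probed with GST-tagged S. cerevisiae TFs (full-length or DBD) made by in vitro transcription/translation (PURExpress), about 100-200 nM. Bound TF was detected with fluorescent anti-GST. Each ungapped 8-mer (which stands for itself and its reverse complement) is scored by the PBM enrichment score (E-score), a modified Wilcoxon-Mann-Whitney statistic from -0.5 to +0.5, computed with the Universal PBM Analysis Suite. Scale: above 0.35 generally sequence-specific binding.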

UniProt Q05854, sequence (Q05854 whole entry, the tested form may be a part): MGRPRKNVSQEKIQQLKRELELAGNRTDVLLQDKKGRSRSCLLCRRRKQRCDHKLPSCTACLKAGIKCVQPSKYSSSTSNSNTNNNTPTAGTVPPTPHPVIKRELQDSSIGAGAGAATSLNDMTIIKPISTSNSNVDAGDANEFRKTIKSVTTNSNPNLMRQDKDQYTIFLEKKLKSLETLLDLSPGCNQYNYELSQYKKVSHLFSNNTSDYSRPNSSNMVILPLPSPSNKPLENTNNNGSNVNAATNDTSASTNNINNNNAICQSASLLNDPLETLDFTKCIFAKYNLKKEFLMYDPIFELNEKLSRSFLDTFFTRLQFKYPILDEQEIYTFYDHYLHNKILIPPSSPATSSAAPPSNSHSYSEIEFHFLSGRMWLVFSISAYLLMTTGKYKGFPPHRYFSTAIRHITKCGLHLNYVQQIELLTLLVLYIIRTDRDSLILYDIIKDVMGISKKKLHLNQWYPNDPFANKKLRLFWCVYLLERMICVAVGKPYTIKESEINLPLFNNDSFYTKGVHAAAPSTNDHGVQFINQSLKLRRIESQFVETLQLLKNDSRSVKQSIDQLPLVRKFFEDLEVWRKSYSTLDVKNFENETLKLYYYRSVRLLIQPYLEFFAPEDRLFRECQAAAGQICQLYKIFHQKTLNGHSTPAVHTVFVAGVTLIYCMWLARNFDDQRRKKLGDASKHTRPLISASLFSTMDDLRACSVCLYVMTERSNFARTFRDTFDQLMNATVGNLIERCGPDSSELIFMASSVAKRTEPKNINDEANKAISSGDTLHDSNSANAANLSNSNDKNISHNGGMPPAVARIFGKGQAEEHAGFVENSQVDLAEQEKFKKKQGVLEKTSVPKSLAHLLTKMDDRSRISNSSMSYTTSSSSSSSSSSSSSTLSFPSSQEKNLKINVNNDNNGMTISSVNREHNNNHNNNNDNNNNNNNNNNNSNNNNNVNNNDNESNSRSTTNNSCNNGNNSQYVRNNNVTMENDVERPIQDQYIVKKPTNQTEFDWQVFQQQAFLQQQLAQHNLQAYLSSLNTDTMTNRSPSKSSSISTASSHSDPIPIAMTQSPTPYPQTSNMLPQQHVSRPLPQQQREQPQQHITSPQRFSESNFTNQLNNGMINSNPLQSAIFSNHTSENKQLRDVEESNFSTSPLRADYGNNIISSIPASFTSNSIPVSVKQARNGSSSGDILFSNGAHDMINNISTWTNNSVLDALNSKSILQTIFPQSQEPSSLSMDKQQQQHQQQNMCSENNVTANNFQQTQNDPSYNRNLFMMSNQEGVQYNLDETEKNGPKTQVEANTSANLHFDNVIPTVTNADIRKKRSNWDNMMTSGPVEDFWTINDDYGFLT

Sequence	PBM E-score
CGGGATTC	0.392
ACTGAGGC	0.105
CCTCCAAG	-0.202
ATGGGTTG	-0.114
CATCCGGA	0.436
TGGAGCCA	-0.194
AGGGGATC	-0.0127
AGTTCGGC	0.185
CCCGGCCG	0.354
ATCGGAGG	0.426
CGTGCGGA	0.279
CACTTCAC	-0.0647
CTTGGCGA	-0.203
TCCGGAAA	0.456
ACTCTTCA	-0.191
GTCGGATA	0.312
CCTCGACG	-0.00055
CGCCTCGC	0.0203
GTGAGATA	0.052
AACGGAGG	0.3
TGCTCCCA	-0.175
ATCTCCCC	-0.00596

Sequence	PBM E-score
AGCCTGGC	-0.226
ACAGGGCC	0.0175
AGGGAGCG	-0.14
AGCATTGC	-0.106
ATGTTGCC	-0.036
ATCCGGCA	0.369
ATCCGGAG	0.486
ATCCGATA	0.399
CGTAGAAC	-0.0134
CTCTACTA	-0.245
CGGAACAC	0.353
GCCGGCAC	0.304
CACTCCCG	0.193
CGAACTAA	-0.0681
AGTCGGAC	0.366
ACCCGGAA	0.394
GCGGGACC	0.216
TGGTTCAA	-0.118
GGCCGGCA	0.394
CTTTTGCC	0.093
AGGAGTGC	-0.139
AATGTCCG	0.458

Sequence	PBM E-score
GCCGGAGA	0.459
ACGGAACC	0.213
CCCCGTCC	0.252
ACTCCGAC	0.481
CATCCCCA	-0.109
CGACGCGC	0.21
CACCCCAA	-0.0388
ACCCGGGA	0.307
ATGTCCCC	0.042
CGTCCACC	-0.00012
AGCGTGGC	-0.0918
CGCCGAAA	0.358
CGCCGGAG	0.459
ATGGTCAC	-0.0597
CCTCCGGA	0.467
CTTGACAC	-0.193
GCCGCAGA	0.143
GAACCGGC	0.283
CGCGCAAG	0.0504
TCTACCCA	-0.14
GATCTAAA	0.0142
GGGAGCGA	-0.116

Sequence	PBM E-score
ACGGAGTC	0.398
AACGGATA	0.292
AAGCGCAA	0.0312
CGTCGTAG	0.00558
ACGGAACA	0.27
ACTTCAAC	-0.0372
CGTCTCTC	-0.00934
CATCCGCA	0.191
GCCCCGGA	0.439
CAGGATTC	-0.11
ACTCCGAT	0.484
GTACTAGA	-0.178
AGCGGAAG	0.305
GTATTGTA	0.0802
AGGCGGAA	0.304
CGCGTGGC	-0.00486
ATACCGGG	0.334
CGCCGTAA	0.28
TGGACTAA	-0.188
GTCGGAAC	0.413
ACGGAACG	0.271
